From PubChem BioAssay (NCI)
The panel holds about 83,000 compounds, 20% with a hit somewhere; the sample as a whole holds those more often.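 Testing used 96-well plates and a 48-hour single-concentration exposure. Example: -40 means 40% of the starting cells died.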 Calls of active or inactive are those of the source. How the source made its calls: active means growth percent below 10; inactive means the rest.

Key:
Experiment in all cases: NCI-60 one-dose screen, 48 h (100 = growth as untreated, 0 = no growth, -100 = all killed)
SR leukemia = conditions: 10 µM unless noted
RPMI-8226 leukemia = conditions: 10 µM unless noted
OVCAR-8 ovarian = conditions: 10 µM unless noted
OVCAR-5 ovarian = conditions: 10 µM unless noted
OVCAR-4 ovarian = conditions: 10 µM unless noted
SK-OV-3 ovarian = conditions: 10 µM unless noted
IGROV1 ovarian = conditions: 10 µM unless noted
OVCAR-3 ovarian = conditions: 10 µM unless noted
HS 578T breast = conditions: 10 µM
NCI/ADR-RES ovarian = conditions: 10 µM unless noted
T-47D breast = conditions: 10 µM unless noted
BT-549 breast = conditions: 10 µM unless noted
MDA-MB-435 melanoma = conditions: 10 µM unless noted
SW-620 colon = conditions: 10 µM unless noted
MCF7 breast = conditions: 10 µM unless noted
HCT-116 colon = conditions: 10 µM unless noted
KM12 colon = conditions: 10 µM unless noted
HCC-2998 colon = conditions: 10 µM unless noted

Measured: growth

O=C1OCC2=C1C(c1ccc(Cl)c(Cl)c1)c1cc3c(cc1N2CCO)CCC3 (stereo not given)
active: OVCAR-3 ovarian -42% | HS 578T breast 5.2% | NCI/ADR-RES ovarian 4.51% | MDA-MB-435 melanoma -38.6% | KM12 colon 9.04%
inactive: SR leukemia 33.7% | RPMI-8226 leukemia 22% | OVCAR-8 ovarian 23.5% | OVCAR-5 ovarian 35.3% | OVCAR-4 ovarian 50% | SK-OV-3 ovarian 38.6% | IGROV1 ovarian 30.1% | T-47D breast 63.3% | BT-549 breast 44.8% | SW-620 colon 24.5% | MCF7 breast 20.4% | HCT-116 colon 18.3%

COc1ccc(-c2nn(-c3cccc(Cl)c3)cc2/C=C2\C(=N)N(c3ccccc3)N=C2N)cc1
inactive: SR leukemia 17.9% | RPMI-8226 leukemia 47.3% | OVCAR-8 ovarian 42.3% | OVCAR-5 ovarian 39.8% | OVCAR-4 ovarian 71.6% | SK-OV-3 ovarian 91.3% | IGROV1 ovarian 27.9% | OVCAR-3 ovarian 38.8% | HS 578T breast 82.1% | NCI/ADR-RES ovarian 34.7% | T-47D breast 28.6% | BT-549 breast 101% | MDA-MB-435 melanoma 31.3% | SW-620 colon 32.5% | MCF7 breast 26.6% | HCT-116 colon 51.3%
active: HCC-2998 colon 0.0499% | KM12 colon -25.2%

CCc1ccc2c(c1)N(CCO)C1=C(C(=O)OC1)C2c1cccc(Br)c1 (stereo not given)
inactive: SR leukemia 28.6% | RPMI-8226 leukemia 24.7% | OVCAR-8 ovarian 33.7% | OVCAR-5 ovarian 36.4% | OVCAR-4 ovarian 59.9% | SK-OV-3 ovarian 28.1% | IGROV1 ovarian 39.3% | T-47D breast 47.5% | BT-549 breast 46.6% | SW-620 colon 26.8% | MCF7 breast 21.1% | HCT-116 colon 26.9% | KM12 colon 19.2%
active: OVCAR-3 ovarian -10.6% | HS 578T breast 3.25% | NCI/ADR-RES ovarian 9.74% | MDA-MB-435 melanoma -62.5%

CCOC(=O)C(Nc1ccccc1)C(=O)OCC
inactive: SR leukemia 106% | RPMI-8226 leukemia 106% | OVCAR-8 ovarian 105% | OVCAR-5 ovarian 100% | OVCAR-4 ovarian 93% | SK-OV-3 ovarian 105% | IGROV1 ovarian 92.3% | OVCAR-3 ovarian 129% | HS 578T breast 117% | NCI/ADR-RES ovarian 102% | T-47D breast 102% | BT-549 breast 95.1% | MDA-MB-435 melanoma 110% | SW-620 colon 111% | MCF7 breast 95.8% | HCT-116 colon 101% | KM12 colon 115%

COc1ccc(-c2nc(-c3ccccc3OCc3ccccc3OC)nc(C)c2C(C)=O)cc1
inactive: SR leukemia 78.8% | RPMI-8226 leukemia 73% | OVCAR-8 ovarian 86.9% | OVCAR-5 ovarian 94.1% | OVCAR-4 ovarian 94.9% | SK-OV-3 ovarian 96.1% | IGROV1 ovarian 89.7% | OVCAR-3 ovarian 102% | HS 578T breast 72.8% | NCI/ADR-RES ovarian 83.7% | T-47D breast 61% | BT-549 breast 98.4% | MDA-MB-435 melanoma 90.4% | SW-620 colon 67.5% | MCF7 breast 83.8% | HCT-116 colon 66.4% | HCC-2998 colon 86.2% | KM12 colon 64.4%

COc1ccc2[nH]c(C(=O)OCc3ccc4c(Br)cc(Br)c(O)c4n3)cc2c1
active: SR leukemia 2.81% | RPMI-8226 leukemia -24.2% | OVCAR-8 ovarian -27.7% | OVCAR-5 ovarian -48.4% | OVCAR-4 ovarian -44.2% | IGROV1 ovarian -90.9% | OVCAR-3 ovarian -91.3% | HS 578T breast -15.4% | NCI/ADR-RES ovarian -30.6% | T-47D breast -51.9% | BT-549 breast -88.2% | MDA-MB-435 melanoma -72.4% | SW-620 colon -72.8% | MCF7 breast -36.8% | HCT-116 colon -74.8% | KM12 colon -48.6%
inactive: SK-OV-3 ovarian 62.6%

CC(C)(C)c1ccc(Cn2c(-c3nonc3N)nc3ccccc32)cc1
active: MDA-MB-435 melanoma 8.66%
inactive: SR leukemia 28.2% | RPMI-8226 leukemia 61.9% | OVCAR-8 ovarian 80.1% | OVCAR-5 ovarian 99.2% | OVCAR-4 ovarian 98.4% | SK-OV-3 ovarian 61% | IGROV1 ovarian 66.6% | OVCAR-3 ovarian 69% | HS 578T breast 85.1% | NCI/ADR-RES ovarian 75.8% | T-47D breast 53.6% | BT-549 breast 90.2% | SW-620 colon 51.5% | MCF7 breast 35.5% | HCT-116 colon 62.6% | HCC-2998 colon 77.7% | KM12 colon 59.4%

CC1(C)CC[C@]2(C(=O)N3CCNCC3)CC[C@]3(C)C(=CC[C@@H]4[C@@]5(C)CCC(=O)C(C)(C)[C@@H]5CC[C@]43C)[C@@H]2C1
inactive: SR leukemia 109% | RPMI-8226 leukemia 104% | OVCAR-8 ovarian 95.9% | OVCAR-5 ovarian 109% | OVCAR-4 ovarian 103% | SK-OV-3 ovarian 109% | IGROV1 ovarian 113% | OVCAR-3 ovarian 118% | HS 578T breast 104% | NCI/ADR-RES ovarian 103% | T-47D breast 102% | BT-549 breast 106% | MDA-MB-435 melanoma 105% | SW-620 colon 106% | MCF7 breast 98.6% | HCT-116 colon 101% | KM12 colon 111%

CN(C)c1ccc(/C=N/Nc2nnc3n2N=C(c2ccc(Cl)cc2)CS3)cc1
inactive: SR leukemia 94.1% | RPMI-8226 leukemia 82.5% | OVCAR-8 ovarian 96.5% | OVCAR-5 ovarian 108% | OVCAR-4 ovarian 98.8% | SK-OV-3 ovarian 108% | IGROV1 ovarian 84.4% | OVCAR-3 ovarian 102% | HS 578T breast 92% | NCI/ADR-RES ovarian 94% | T-47D breast 84.2% | BT-549 breast 90.3% | MDA-MB-435 melanoma 97.5% | SW-620 colon 102% | MCF7 breast 77.4% | HCT-116 colon 99% | HCC-2998 colon 106% | KM12 colon 101%

O=C(N=Nc1c(Cl)c(O)c2ccccc2c1O)C(=O)Nc1cccc(C(F)(F)F)c1
inactive: SR leukemia 32.2% | RPMI-8226 leukemia 76.9% | OVCAR-8 ovarian 83.6% | OVCAR-5 ovarian 118% | OVCAR-4 ovarian 66.9% | SK-OV-3 ovarian 89.6% | IGROV1 ovarian 39.3% | OVCAR-3 ovarian 24.7% | HS 578T breast 83.8% | NCI/ADR-RES ovarian 71% | T-47D breast 44.9% | BT-549 breast 69% | SW-620 colon 63.6% | HCT-116 colon 33.1% | HCC-2998 colon 96.2% | KM12 colon 53.6%
active: MDA-MB-435 melanoma -29.3% | MCF7 breast -4.71%

CCc1ccc2c(c1)N(CCO)C1=C(C(=O)OC1)C2c1cccc(Cl)c1 (stereo not given)
active: OVCAR-3 ovarian -35.9% | HS 578T breast 7.46% | NCI/ADR-RES ovarian 8.16% | MDA-MB-435 melanoma -57.3%
inactive: SR leukemia 20.2% | RPMI-8226 leukemia 20.3% | OVCAR-8 ovarian 27% | OVCAR-5 ovarian 30.3% | OVCAR-4 ovarian 63.8% | SK-OV-3 ovarian 27.2% | IGROV1 ovarian 31.2% | T-47D breast 52.1% | BT-549 breast 42.1% | SW-620 colon 26% | MCF7 breast 24.5% | HCT-116 colon 15.3% | KM12 colon 13.4%

COc1cc(CN2CCO[C@H](COc3cccc(F)c3)C2)ccc1Cl
inactive: SR leukemia 50.8% | RPMI-8226 leukemia 30.4% | OVCAR-8 ovarian 22.2% | OVCAR-5 ovarian 47.8% | SK-OV-3 ovarian 34.5% | IGROV1 ovarian 67.3% | OVCAR-3 ovarian 49.4% | HS 578T breast 51.7% | NCI/ADR-RES ovarian 26% | T-47D breast 28.2% | BT-549 breast 50.2% | MDA-MB-435 melanoma 29.2% | SW-620 colon 47.4% | MCF7 breast 26.7% | HCC-2998 colon 49.3% | KM12 colon 69%
active: OVCAR-4 ovarian 9.51%

COc1ccc(/C=C(/C(=O)N2CCN(c3ccccc3)CC2)c2cc(OC)c(OC)c(OC)c2)cc1N
inactive: SR leukemia 12.5% | OVCAR-8 ovarian 19.7% | OVCAR-5 ovarian 53.2% | OVCAR-4 ovarian 52.3% | SK-OV-3 ovarian 36.9% | IGROV1 ovarian 36.3% | HS 578T breast 36.6% | T-47D breast 65.3% | SW-620 colon 25.9% | MCF7 breast 19.9% | HCC-2998 colon 25.3% | KM12 colon 14.4%
active: RPMI-8226 leukemia 7.73% | OVCAR-3 ovarian -43.8% | NCI/ADR-RES ovarian 7.6% | BT-549 breast 9.88% | MDA-MB-435 melanoma -48.7% | HCT-116 colon 9.1%

COc1ccc(C2=CC(c3ccc(OC)cc3Br)N3C=CSC3=N2)cc1 (stereo not given)
active: SR leukemia -22.1% | RPMI-8226 leukemia -9.05% | MDA-MB-435 melanoma 4.2% | HCT-116 colon -100%
inactive: OVCAR-8 ovarian 73.7% | OVCAR-5 ovarian 84.6% | OVCAR-4 ovarian 79.7% | SK-OV-3 ovarian 98.2% | IGROV1 ovarian 37.8% | OVCAR-3 ovarian 37.5% | HS 578T breast 87.7% | NCI/ADR-RES ovarian 86.5% | T-47D breast 54.6% | BT-549 breast 30.7% | SW-620 colon 27.3% | MCF7 breast 10.5% | HCC-2998 colon 59.7% | KM12 colon 24.1%

C=C(C)[C@@H]1CC[C@]2(C)[C@H](CC=C3[C@@H]4C[C@](C)(C(=O)N5CCN(C)CC5)CC[C@]4(C)CC[C@]32C)[C@@]1(C)CCC#N
inactive: SR leukemia 39.4% | RPMI-8226 leukemia 32% | OVCAR-8 ovarian 74.7% | OVCAR-5 ovarian 88.2% | OVCAR-4 ovarian 62.9% | SK-OV-3 ovarian 63.3% | IGROV1 ovarian 76.4% | OVCAR-3 ovarian 55.3% | HS 578T breast 81.4% | NCI/ADR-RES ovarian 75.6% | T-47D breast 42.4% | BT-549 breast 56.6% | MDA-MB-435 melanoma 51.3% | SW-620 colon 57.1% | MCF7 breast 34.1% | HCT-116 colon 26.7% | KM12 colon 53.6%

Cc1ccc(NC(=O)Cn2nncc2CN2C(=O)CSC2=O)cc1C
inactive: SR leukemia 124% | RPMI-8226 leukemia 106% | OVCAR-8 ovarian 102% | OVCAR-5 ovarian 112% | OVCAR-4 ovarian 104% | SK-OV-3 ovarian 89.7% | IGROV1 ovarian 111% | OVCAR-3 ovarian 102% | HS 578T breast 99.2% | NCI/ADR-RES ovarian 96.1% | T-47D breast 98.7% | BT-549 breast 98.8% | MDA-MB-435 melanoma 100% | SW-620 colon 99.3% | MCF7 breast 92% | HCC-2998 colon 92.5% | KM12 colon 105%

CCN(CC)C(Cl)=Nc1ccc(Cl)cc1
inactive: SR leukemia 84.3% | RPMI-8226 leukemia 95.1% | OVCAR-8 ovarian 106% | OVCAR-5 ovarian 105% | OVCAR-4 ovarian 108% | SK-OV-3 ovarian 102% | IGROV1 ovarian 109% | OVCAR-3 ovarian 107% | HS 578T breast 101% | NCI/ADR-RES ovarian 106% | T-47D breast 102% | BT-549 breast 112% | MDA-MB-435 melanoma 100% | SW-620 colon 102% | MCF7 breast 101% | HCT-116 colon 98.1% | HCC-2998 colon 101% | KM12 colon 107%

Cc1c(O)c(=O)n(-c2ccccc2)n1C
inactive: SR leukemia 91.4% | RPMI-8226 leukemia 104% | OVCAR-8 ovarian 109% | OVCAR-5 ovarian 87.2% | OVCAR-4 ovarian 111% | SK-OV-3 ovarian 105% | IGROV1 ovarian 117% | OVCAR-3 ovarian 108% | HS 578T breast 127% | NCI/ADR-RES ovarian 105% | T-47D breast 99.5% | BT-549 breast 109% | MDA-MB-435 melanoma 109% | SW-620 colon 114% | MCF7 breast 101% | HCT-116 colon 109% | HCC-2998 colon 97.3% | KM12 colon 105%
